The list is not random: actives were taken first. Their share in the collection is about 3.4%.
proKLK7 act = activates the human kallikrein-7 zymogen | P49862 | purified proKLK7, EDANS-DABCYL substrate fluorescence; 100% is mature enzyme control, 0% vehicle | activation, % at 7 µM | 370,000 compounds, 0.9% hits;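 active = activation above the mean of all tested compounds plus 3 SD, computed per campaign excluding outliers beyond control limits, cut at about 13% in these data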
PLCg1 inh = inhibitors of human phospholipase C gamma1; P19174; purified PLC-gamma1, fluorogenic substrate, fluorescence; inhibition, % at 12.2 µM; 370,000 compounds, 0.84% hits; AID 720700
ADAM17 inh = inhibits human ADAM17 | P78536 | inhibition, % at 6.95 µM | recombinant ADAM17, EDANS/DABCYL FRET peptide cleavage | 370,000 compounds, 0.83% hits;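 active = inhibition above the mean of compounds lying between control limits plus 3 SD, set per campaign, cut at about 8.5% in these data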
Target sequence (P78536 215-824 limits assumed): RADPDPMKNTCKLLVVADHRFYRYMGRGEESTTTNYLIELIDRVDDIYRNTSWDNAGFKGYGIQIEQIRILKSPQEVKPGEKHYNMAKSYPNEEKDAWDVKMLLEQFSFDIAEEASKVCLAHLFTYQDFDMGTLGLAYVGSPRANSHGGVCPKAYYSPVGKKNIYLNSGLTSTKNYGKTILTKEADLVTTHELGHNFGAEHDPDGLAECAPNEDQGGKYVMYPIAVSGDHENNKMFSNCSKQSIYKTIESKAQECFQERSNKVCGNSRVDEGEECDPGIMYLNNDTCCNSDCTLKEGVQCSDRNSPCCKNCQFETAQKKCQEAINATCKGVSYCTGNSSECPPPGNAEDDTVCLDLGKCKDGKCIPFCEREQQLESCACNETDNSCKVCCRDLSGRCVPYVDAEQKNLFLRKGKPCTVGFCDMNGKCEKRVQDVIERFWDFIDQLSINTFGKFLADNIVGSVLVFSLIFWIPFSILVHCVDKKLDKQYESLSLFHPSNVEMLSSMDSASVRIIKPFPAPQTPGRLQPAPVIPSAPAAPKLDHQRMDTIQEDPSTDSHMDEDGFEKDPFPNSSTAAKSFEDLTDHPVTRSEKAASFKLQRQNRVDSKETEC
PLC-beta3 inh = PLC-beta3 (human) inhibition, primary screen | Q01970 | Purified PLC-beta3, fluorogenic substrate, fluorescence | inhibition, % at 12.2 µM | 370,000 compounds, 0.18% hits; in the data active = inhibition above about 11%
sPLA2-III inh = Blocks human group III sPLA2 activity | 370,000 compounds, 0.56% hits | AID 743126 | inhibition, % at 12.2 µM | Q9NZ20 | QFRET BODIPY PC-A2 liposome hydrolysis, fluorescence;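 active = inhibition above mean plus 3 SD of compounds lying within the high and low control bounds, cut at about 19% in these data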
ADAM10 inh = ADAM10 inhibition, QFRET primary screen | recombinant ADAM10, EDANS/DABCYL FRET peptide cleavage, 3 h | inhibition, % at 7 µM | 370,000 compounds, 0.62% hits | O14672 | AID 720582;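 active = inhibition above a per-campaign cutoff equal to the mean of compounds falling between control-based bounds plus 3 SD, cut at about 20% in these data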
PLCg1 ctr = inhibits human PLC-gamma1 in PLC-beta3 counter-screen | purified PLC-gamma1, fluorogenic substrate, fluorescence | inhibition, % at 12.3 µM | AID 743258 | 3,300 compounds, 3.1% hits | shares compounds with PLCg1 inh
PLCb3 confirm = confirmation of human PLC-beta3 inhibitors | shares compounds with PLCg1 inh | purified PLC-beta3, fluorogenic substrate fluorescence | inhibition, % at 12.3 µM | 3,300 compounds, 1% hits | AID 743261; in the data active = inhibition above about 11%
Each line names hits and unclear results; the compound was inactive in the other large screens (follow-up assays come after a bar, where shown). Cut-off read from the data, not from the text of the source, unless noted: active = inhibition above about 9.5%; inactive = the rest.

COc1ccc(OC)c(NC(=O)CC2SC(=Nc3ccc(F)cc3)N(CCC3=CCCCC3)C2=O)c1 (configuration not stated)	PLCg1 inh 11 | PLCg1 ctr inactive | PLCb3 confirm inactive
CC(NS(C)(=O)=O)C(c1cccs1)N1CCN(C)CC1 (configuration not stated)	PLCg1 inh 11 | PLCg1 ctr inactive | PLCb3 confirm inactive
Cc1cc(NC(=O)c2ccco2)ncc1NC(=O)Cc1ccccc1	none
C=C(C)[C@@H]1CCC2(C(=O)O)CC[C@]3(C)[C@H](CC[C@@H]4[C@@]5(C)CCC(=O)C(C)(C)[C@@H]5CC[C@]43C)[C@@H]12 (some centres not stated)	none
O=C(CCC1CCCN(C(=O)c2cncs2)C1)NCc1ccc(F)c(F)c1 (configuration not stated)	PLCg1 inh 10.5 | PLCg1 ctr inactive | PLCb3 confirm inactive
S=c1[nH]nc(-c2ccco2)n1/N=C/c1ccccc1Cl	none
O=C(CNS(=O)(=O)c1cccs1)N1CCN(c2ncccn2)CC1	none
Cc1cc[n+](-c2[nH]c(=O)sc2/C=N/N=C(\[O-])c2ccncc2)cc1	PLCg1 inh 11 | PLCg1 ctr inactive | PLCb3 confirm inactive
CNC[C@@H](Cc1ccccc1)NC[C@@H](CC1CCCCC1)NCCCc1ccccc1	PLCg1 inh 13 | PLCg1 ctr inactive | PLCb3 confirm inactive
O=C(NCc1ccccc1)[C@H]1CCCN1C(=O)[C@H]1CCCN1C(=O)N1CCCCC1	none
CCOC(=O)c1c(C)[nH]c(C(=O)CSc2nnc(-c3ccncc3)n2CC)c1C	none
Cc1ccccc1CC(=O)Nc1nnc(-c2cccnc2)s1	none
CC12CCC(C/C1=N/O)C2(C)C (configuration not stated)	PLCg1 inh 10 | PLCg1 ctr inactive | PLCb3 confirm inactive
Cc1cc(O)c(C(C)C)cc1C1(c2cc(C(C)C)c(O)cc2C)OC(=O)c2ccccc21	none
COc1cc(S(=O)(=O)N2CCN(c3ccccc3)CC2)ccc1Cl	PLCg1 inh 10 | PLCg1 ctr inactive | PLCb3 confirm inactive
COc1cc(-c2cc(=O)c3c(O)c(OC)c(OC)c(O)c3o2)ccc1O	none
Cc1ccc(-n2c(SCC(=O)Nc3ccc(OCc4ccccc4)cc3)nnc2-c2ccco2)cc1	none
CCOc1ccccc1OCCCC(=O)Nc1nc2ccccc2[nH]1	PLC-beta3 inh 13 | PLCg1 ctr inactive | PLCb3 confirm inactive
CCOc1ccc(/C=C2/C(=O)N(c3ccc(OC)cc3)C(=S)N2CC(=O)OC)cc1OCC	none
COc1ccc2c(OC)cc(=O)n(C)c2c1	PLCg1 inh 13 | PLCg1 ctr inactive | PLCb3 confirm inactive
O=C(O)c1ccc(-c2nc(-c3ccccc3)cs2)cc1	none
CC(C)NC(=O)CC1C(=O)N(Cc2ccccc2)C(C)c2nc3ccccc3n21 (configuration not stated)	PLCg1 inh 12.9 | PLCg1 ctr inactive | PLCb3 confirm inactive
Cc1cc(=O)c2n(Cc3ccccc3Cl)nc[n+]2[nH]1	PLCg1 inh 14 | PLCg1 ctr inactive | PLCb3 confirm inactive
CCC(C)Nc1nc2c(c(=O)[nH]c(=O)n2C)n1CCC(C)C (configuration not stated)	PLCg1 inh 10, PLC-beta3 inh 11 | PLCg1 ctr inactive | PLCb3 confirm inactive
COC(=O)[C@H]1C[C@@]2(N3CCCCC3)c3ccccc3N[C@H]2N1S(=O)(=O)c1ccc(C)cc1	none
O=C(Nc1ccc(Cl)cc1)OC1CCC12CCC(c1ccccc1)CC2 (configuration not stated)	none
COC(=O)[C@]12C[C@H](CC(=O)N3CCCC3)C(=O)N(Cc3ccco3)C1=C[C@H](COCc1ccccc1)O[C@@H]2C	none
COC(=O)[C@]12C[C@H](CC(=O)NCCCN3CCCC3=O)C(=O)N(Cc3ccccc3)C1=C[C@H](C(C)C)O[C@@H]2C1CC1	none
O=C1CCCC(O)=C1N=Nc1ccc(C(=O)O)cc1	PLCg1 inh 13 | PLCg1 ctr inactive | PLCb3 confirm inactive
CC(C)CCNC(=O)CN1N=C(c2ccc(Cl)cc2)CCC1=O	none
O=C(COC(=O)COc1ccccc1[N+](=O)[O-])NCc1ccc2c(c1)OCO2	PLCg1 inh 13 | PLCg1 ctr inactive | PLCb3 confirm inactive
CCCCCC(=O)Nc1ccc(N2CCN(S(C)(=O)=O)CC2)cc1	PLCg1 inh 9.7 | PLCg1 ctr inactive | PLCb3 confirm inactive
O=S1(=O)c2ccc(Br)cc2OC[C@@H](c2ccccc2)N1Cc1cn(CCC2OCCO2)nn1	none
COc1cc(-c2c(C#N)c(N)nc3c2CCCC3)ccc1O	none
CCC(C)c1ccccc1NS(=O)(=O)c1cnn(CC)c1 (configuration not stated)	PLCg1 inh 9.8 | PLCg1 ctr inactive | PLCb3 confirm inactive
CN(CCOC(=O)c1cc2ccccc2o1)C1CN(Cc2cn(Cc3ccccc3F)nn2)S(=O)(=O)C1 (configuration not stated)	none
O=C(CSc1nnc(-c2ccccn2)n1Cc1ccco1)Nc1ccc(Oc2ccccc2)cc1	PLCg1 inh 11 | PLCg1 ctr inactive | PLCb3 confirm inactive
Cc1cccc(NC(=O)c2cc(S(=O)(=O)c3ccccc3)ccc2Cl)c1	PLCg1 inh 11 | PLCg1 ctr inactive | PLCb3 confirm inactive
C/C(N)=C(/C#N)C(=O)CSc1nnc(SCc2ccc(Cl)cc2)s1	none
S=C(NCc1ccco1)Nc1cc(-c2ccccc2)[nH]n1	PLCg1 inh 9.6 | PLCg1 ctr inactive | PLCb3 confirm inactive
Cc1cc[n+](-c2[nH]c(=O)sc2/C=N/N=C(\[O-])c2ccccc2)cc1	none
Cc1ccnc(SCc2cc(=O)c(OC(=O)c3ccc(C#N)cc3)co2)n1	none (no result: proKLK7 act)
Cc1ccc(NC(=O)Cn2nnc(-c3ccncc3)n2)cc1C	none
COc1ccc(CNC(=O)CCC(=O)Nc2nnc(CC(C)C)s2)cc1	PLCg1 inh 12.0 | PLCg1 ctr inactive | PLCb3 confirm inactive
Cc1cc(NC(=O)c2ccc3c(c2)OCO3)ccc1NC(=O)c1ccccc1	PLC-beta3 inh 12 | PLCg1 ctr inactive | PLCb3 confirm 15
Cc1ccc(-c2csc(N(CC3CCCO3)C(=O)c3ccco3)n2)cc1 (configuration not stated)	PLCg1 inh 11.3 | PLCg1 ctr inactive | PLCb3 confirm inactive
O=C(CCS(=O)(=O)c1ccccc1)N(CCCN1CCOCC1)c1nc2ccccc2s1	none
CC(C)(C)NC(=O)C[C@H]1C[C@H](C(=O)N2CCCCC2)[C@@]2(CCc3ccccc3)c3[nH]c4ccc(Cl)cc4c3CCN2C1=O	PLCg1 inh 11, PLC-beta3 inh 11 | PLCg1 ctr inactive | PLCb3 confirm inactive

From PubChem
